Data published in PubChem BioAssay (NCATS).
Records with an inconclusive call do not appear. Entries that show only a call come without a potency. Calls of active or inactive are those of the source. The call rests on the fitted dose curve; in most records, active means well fitted cell-killing curve with a large enough effect; inconclusive means small, poorly fitted or top-dose-only effect, or effect the other way; inactive means flat fitted curve, though single readings scatter. Where a SMILES comes first, the peptide text is derived from it. [ ]: non-standard residue; d: D form. pGlu = O=C1CC[C@@H](C(=O)O)N1

system: JEG-3; test: Primary qHTS to identify gynecologic anti-cancer compounds using libraries of approved drugs and bioactive compounds (AID 1345084); settings: Gynecologic cancer cell panel viability, ATPlite luminescence, 48 h; series mostly up to 57.5 µM; further: nearly all actives have a fitted effect of over 55% in size
Summary of the method: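 48 h compound exposure at 37 C, 5% CO2; five-point qHTS. ATPlite luminescence readout of cell ATP.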

SMILES | Potency
CCCCCN(CCCOC)C(=O)C(CCC(=O)O)NC(=O)c1ccc(Cl)c(Cl)c1 (configuration not stated) | inactive
CCCCCCn1c(=O)c2c(ncn2C)n(C)c1=O | inactive
CCCc1ncc(C(=O)O)s1 | inactive
C/C(=N/NC(=O)c1ccncc1)C(=O)O | inactive
COC(=O)/C=C(/C)N | inactive
NS(=O)(=O)c1cc2c(cc1Cl)CN(C1CCCCC1)C2=O | inactive
O=C1NC(c2ccccc2)(c2ccccc2)C(=O)N1COP(=O)(O)O | inactive
CCc1cccc2c(CCO)c[nH]c12 | inactive
CCCCC(CC)CNC(=O)CC(C)OC(=O)CCC(=O)O (configuration not stated) | inactive
O=C(O)c1ccc(OCCN2CCCCC2)cc1 | inactive
CCCC(=O)O[C@]1(C(=O)CC)CC[C@H]2[C@@H]3CCC4=CC(=O)CC[C@]4(C)[C@H]3[C@@H](O)C[C@@]21C | inactive
CC(C)N(CCC(=O)c1ccc2ccccc2c1)Cc1ccccc1 | inactive
COC(=O)CCCCC(CCSS/C(CCO)=C(\C)N(C=O)Cc1cnc(C)nc1N)SC(C)=O (configuration not stated) | inactive
O=C1CC2(CCCC2)CC(=O)N1 | inactive
CCCCOCCOC(=O)c1cccnc1 | inactive
CC(=O)N[C@@H](CO)C(=O)N[C@@H](CC(=O)O)C(=O)N[C@@H](CCCCN)C(=O)N1CCC[C@H]1C(=O)O (Ac-SDKP-OH) | inactive
CC(=O)O[C@@H]1CC2C3CCc4cc(OC(=O)c5ccccc5)ccc4C3CCC2(C)[C@H]1OC(C)=O (some centres not stated) | inactive
Cc1ccc2c(Cl)cc(Cl)c(O)c2n1 | inactive
CC(Oc1c(Cl)cccc1Cl)C1=NCCN1 (configuration not stated) | inactive

SMILES | Potency
N#CC1(c2ccc(F)cc2)CCC(=O)CC1 | inactive
CC1(C)OC(=O)Nc2ccc(Br)cc21 | inactive
Cc1cccc(C)c1NC(=O)c1ccc(N)cc1 | inactive
Cc1cccc(OCC(O)CNC(C)(C)C)c1C (configuration not stated) | inactive
Cc1coc2ccccc2c1=O | inactive
COC(=O)c1cc(Cl)c(NC(C)=O)cc1OC | inactive
CSCC[C@H](NC(=O)[C@H](Cc1c[nH]c2ccccc12)NC(=O)CCNC(=O)OC(C)(C)C)C(=O)N[C@@H](CC(=O)O)C(=O)N[C@@H](Cc1ccccc1)C(N)=O | inactive
CC(C)C(=O)OCc1cccc(OC(=O)[C@@H]2N3C(=O)[C@@H](NC(=O)Cc4ccccc4)[C@H]3SC2(C)C)c1 | inactive
COC(=O)c1ccc(NC(C)=O)cc1OC | inactive
Cc1[nH]cnc1-c1ccc(Cl)cc1 | inactive
Cc1ccc(C(=O)C(=O)O)cc1C | inactive
COc1ccc(CCC(C)=O)cc1 | inactive
Cc1sccc1Br | inactive
CCc1cc2cc(OC)c(OC)cc2c(Cc2ccccc2)n1 | inactive
Cc1ccc(C(C)OC(=O)C2(C)CCC(C(=O)O)C2(C)C)cc1 (configuration not stated) | inactive
Fc1ccc(C(c2ccc(F)cc2)N2CCNCC2)cc1 | inactive
CCOC(=O)Oc1ccc(CCNC(=O)[C@H](CCSC)NC(C)=O)cc1OC(=O)OCC | inactive
CCNC(=O)[C@@H]1CCCN1C(=O)[C@H](CCCN=C(N)N)NC(=O)[C@H](CC(C)C)NC(=O)CNC(=O)[C@H](Cc1ccc(O)cc1)NC(=O)[C@H](CO)NC(=O)[C@H](Cc1c[nH]c2ccccc12)NC(=O)[C@H](Cc1cnc[nH]1)NC(=O)[C@@H]1CCC(=O)N1 ([pGlu]HWSYGLRP-NHEt) | inactive
